# Measurements: the supplement of paper PMC6658780
# Structures can show the parent of a compound that is named as a salt. ± gives the standard deviation of the averaged measurements.
# System: Escherichia coli ATCC BAA-2469
# Assay: percent growth inhibition of drug + antibiotic vs DMSO control; higher = more growth inhibition
# Conditions: antibiotic (0.125x MIC): ciprofloxacin; 7 µM
# Description: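 Prestwick drugs tested at 20 uM and 7 uM with an antibiotic at 0.125x MIC (16 mg/L when MIC >128 mg/L) against E. coli ATCC BAA-2469 (NDM-1) in CAMHB, 384-well plates, duplicate runs. Percent growth inhibition was computed from OD600 (24 h minus 0 h) relative to DMSO wells. Drug + DMSO-only wells are also given. […]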
row,SMILES,percent growth inhibition
1,OC(CCN1CCCC1)(c1ccccc1)C1CCCCC1 (centres undefined) [Procyclidine hydrochloride],10.9 ± 16%
2,Nc1ncn(C2OC(CO)C(O)C2O)c(=O)n1 (centres undefined) [Azacytidine-5],99.1 ± 2.6%
3,O=c1[nH]c(=O)n([C@H]2C[C@H](O)[C@@H](CO)O2)cc1C(F)(F)F [Trifluridine],4.99 ± 6.6%
4,Nc1nc(F)nc2c1ncn2[C@@H]1O[C@H](CO)[C@@H](O)[C@@H]1O [Fludarabine],36.5 ± 11%
5,CO[C@H]1/C=C/O[C@@]2(C)Oc3c(C)c(O)c4c(O)c(c(/C=N/N5CCN(C)CC5)c(O)c4c3C2=O)NC(=O)/C(C)=C\C=C\[C@H](C)[C@H](O)[C@@H](C)[C@@H](O)[C@@H](C)[C@H](OC(C)=O)[C@@H]1C [Rifampicin],13.5 ± 3.6%
6,C#C[C@]1(OC(C)=O)CC[C@H]2[C@@H]3CCC4=C[C@@H](OC(C)=O)CC[C@@H]4[C@H]3CC[C@@]21C [Ethynodiol diacetate],5.09 ± 12%

# Same assay, conditions: antibiotic (0.125x MIC): ciprofloxacin; 20 µM
row,SMILES,percent growth inhibition
1,OC(CCN1CCCC1)(c1ccccc1)C1CCCCC1 (centres undefined) [Procyclidine hydrochloride],8.13 ± 9.2%
2,Nc1ncn(C2OC(CO)C(O)C2O)c(=O)n1 (centres undefined) [Azacytidine-5],101 ± 3%
3,O=c1[nH]c(=O)n([C@H]2C[C@H](O)[C@@H](CO)O2)cc1C(F)(F)F [Trifluridine],25.5 ± 3.5%
4,N=C(NCCCCCCNC(=N)NC(=N)Nc1ccc(Cl)cc1)NC(=N)Nc1ccc(Cl)cc1 [Chlorhexidine],103 ± 3.8%
5,Nc1nc(F)nc2c1ncn2[C@@H]1O[C@H](CO)[C@@H](O)[C@@H]1O [Fludarabine],58.8 ± 3.8%
6,CO[C@H]1/C=C/O[C@@]2(C)Oc3c(C)c(O)c4c(O)c(c(/C=N/N5CCN(C)CC5)c(O)c4c3C2=O)NC(=O)/C(C)=C\C=C\[C@H](C)[C@H](O)[C@@H](C)[C@@H](O)[C@@H](C)[C@H](OC(C)=O)[C@@H]1C [Rifampicin],101 ± 2.1%
7,C#C[C@]1(OC(C)=O)CC[C@H]2[C@@H]3CCC4=C[C@@H](OC(C)=O)CC[C@@H]4[C@H]3CC[C@@]21C [Ethynodiol diacetate],8.86 ± 3.1%

# Same assay, conditions: antibiotic (0.125x MIC): gentamicin; 7 µM
row,SMILES,percent growth inhibition
1,O=c1[nH]c(=O)n([C@H]2C[C@H](O)[C@@H](CO)O2)cc1C(F)(F)F [Trifluridine],6.11 ± 0.34%
2,Oc1c(Cl)cc(Cl)c(Cl)c1Cc1c(O)c(Cl)cc(Cl)c1Cl [Hexachlorophene],21.4 ± 16%
3,Cn1c(=O)c2c(ncn2C)n(C)c1=O [Caffeine],1.53 ± 7.1%
4,COc1ccccc1OCC(O)CO (centres undefined) [Guaifenesin],2.34 ± 2.3%
5,NC(=O)N/N=C/c1ccc([N+](=O)[O-])o1 [Nitrofural],8.48 ± 6.7%
6,O=C(Nc1ccc([N+](=O)[O-])cc1Cl)c1cc(Cl)ccc1O [Niclosamide],10.1 ± 2%
7,Oc1c(Cl)cc(Cl)c2cccnc12 [Chloroxine],40 ± 13%
8,Nc1nc(F)nc2c1ncn2[C@@H]1O[C@H](CO)[C@@H](O)[C@@H]1O [Fludarabine],31.6 ± 1.3%
9,COc1cc(C(=O)NCc2ccc(OCCN(C)C)cc2)cc(OC)c1OC [Trimethobenzamide hydrochloride],0.833 ± 1.4%
10,CC(=O)c1ccc2c(c1)N(CCCN1CCC(CCO)CC1)c1ccccc1S2 [Piperacetazine],2.86 ± 2.4%
11,CCOC(=O)c1ccc(N)cc1 [Benzocaine],0.573 ± 3.1%
12,CCCCNc1c(C(=O)OCC)c(C)nc2c1cnn2CC [Tracazolate hydrochloride],0.683 ± 0.77%

# Same assay, conditions: antibiotic (0.125x MIC): gentamicin; 20 µM
row,SMILES,percent growth inhibition
1,Clc1cccc(Cl)c1NC1=NCCN1 [Clonidine hydrochloride],-0.49 ± 2.6%
2,CC1CS(=O)(=O)CCN1/N=C/c1ccc([N+](=O)[O-])o1 (centres undefined) [Nifurtimox],2.95 ± 0.97%
3,Cc1c(OCC(F)(F)F)ccnc1C[S+]([O-])c1nc2ccccc2[nH]1 (centres undefined) [Lansoprazole],12.5 ± 18%
4,N=C(NCCCCCCNC(=N)NC(=N)Nc1ccc(Cl)cc1)NC(=N)Nc1ccc(Cl)cc1 [Chlorhexidine],112 ± 19%
5,Oc1c(Cl)cc(Cl)c2cccnc12 [Chloroxine],112 ± 19%
6,Nc1nc(F)nc2c1ncn2[C@@H]1O[C@H](CO)[C@@H](O)[C@@H]1O [Fludarabine],65.8 ± 12%
7,CC1=C(/C=C/C(C)=C/C=C/C(C)=C\C(=O)O)C(C)(C)CCC1 [Isotretinoin],12.7 ± 20%

# Same assay, conditions: antibiotic (0.125x MIC): meropenem; 7 µM
row,SMILES,percent growth inhibition
1,COc1ccccc1OCC(O)CO (centres undefined) [Guaifenesin],-4.21 ± 1.2%
2,NC(=O)N/N=C/c1ccc([N+](=O)[O-])o1 [Nitrofural],4.64 ± 4%
3,Nc1nc(=S)c2ncn([C@@H]3O[C@H](CO)[C@@H](O)[C@H]3O)c2[nH]1 [Thioguanosine],34.2 ± 1.9%
4,Nc1nc(F)nc2c1ncn2[C@@H]1O[C@H](CO)[C@@H](O)[C@@H]1O [Fludarabine],28.2 ± 5.7%

# Same assay, conditions: antibiotic (0.125x MIC): meropenem; 20 µM
row,SMILES,percent growth inhibition
1,N=C(NCCCCCCNC(=N)NC(=N)Nc1ccc(Cl)cc1)NC(=N)Nc1ccc(Cl)cc1 [Chlorhexidine],99.2 ± 1.6%
2,Nc1nc(=S)c2ncn([C@@H]3O[C@H](CO)[C@@H](O)[C@H]3O)c2[nH]1 [Thioguanosine],81.6 ± 9.8%
3,Nc1nc(F)nc2c1ncn2[C@@H]1O[C@H](CO)[C@@H](O)[C@@H]1O [Fludarabine],64.4 ± 8%
